MARV entry inh – blocks Marburg virus binding to or entry into cells; Marburg virus pseudotyped entry inhibition, cell reporter; AID 540276; hit rate 1.8% among 300,000; Potency, µM (highest dose often 37.8 µM), for the others: at the highest dose activity change, negative = inhibition, hits mostly inhibitors; calls by dose curve; tested in HEK293 cells
VACV mCherry inh – inhibitors of vaccinia virus infection (mCherry reporter signal); hit rate 0.63% among 310,000; Vaccinia virus mCherry reporter infection, fluorescence; Potency, µM (doses to about 36.5 µM), for inactives: top-dose activity change, negative = inhibition, hits mostly inhibitors; AID 720579; calls by dose curve; tested in A549 cells; further: nearly all actives have a fitted effect of over 35% in size
Lassa entry inh – Lassa virus entry inhibition | AID 540256 | Lassa virus pseudotype entry inhibition, cell reporter | Potency, µM (titrated, usually from 37.9 µM), for the others: top-dose activity change, negative = inhibition, actives largely listed as inhibitors | hit rate 1.2% among 300,000; calls by dose curve; tested in HEK293 cells; further: nearly all actives have a fitted effect of over 50% in size
Vaccinia Venus – vaccinia inhibition (Venus reporter) | Vaccinia virus Venus reporter expression, fluorescence | Potency, µM (titrated, usually from 36.5 µM), for inactives: at the top dose activity change, negative = inhibition, usual class: inhibitors | hit rate 0.46% among 330,000; calls by dose curve; tested in A549 cells; further: nearly all actives have a fitted effect of over 30% in size
* marks the source's active call; other numbers are inactive results; i = inactive; ? = inconclusive; nt = not tested or not shown; ! = not confirmed by another sample; [ ] = another dose, or the depositor's remark. Compounds with a hit are over-represented: about 2.5% of the library has one in this group of screens. On the % scale 0 is the no-effect control and ±100 the full control effect; potency means the concentration at half of the fitted maximal effect.

SMILES	MARV entry inh	VACV mCherry inh	Lassa entry inh	Vaccinia Venus
CN(C)c1ccc(/C=N/n2ncc3ccccc32)cc1	10.3µM*	-14.0%	13µM*	-13.2%
C=Cc1c(C)/c2[n-]/c1=C\c1[n-]c(c(CC)c1C)/C=c1\[n-]c3c(c1C)C(=O)C(C(=O)[O-])C=3c1[n-]c(c(C)c1CCC(=O)[O-])\C=2.[Cu].[Na+].[Na+] (stereo not drawn)	31.5µM*	nt	?	nt
O=C(Nc1cccc2ccccc12)c1ccc(OC(=S)N2CCOCC2)cc1	2.59µM*	-25.3%	1.46µM*	-25.9%
COc1ccc(/C=C2\SC(=S)N(CCCC(=O)Nc3ccccn3)C2=O)cc1OC	-8.8%	?	0.1%	-4.6%
COc1ccc(Nc2cc(C)nc(NCc3ccccc3)n2)cc1	?	-6.7%[7.34 µM]	?	-9.1%[7.34 µM]
Cc1cc(NCc2ccccn2)n2nc(C)c(-c3ccc(Cl)cc3)c2n1	10µM*	?	?	?
C[C@H]1CC[C@H]2C(=O)O[C@H](CO)CN2[C@H]1c1ccc(Br)cc1	-20.5%[14.2 µM]	nt	?	nt
CCCC(=O)NC(c1ccc(OC)c(OC)c1)c1cc(Cl)c2cccnc2c1O (stereo not drawn)	10µM*	12.6µM*	?	?
C=CCn1c(O)c(C(CC)=Nc2ccc(N(CC)CC)cc2)c(=O)[nH]c1=O	-1.3%	nt	3.26µM*	nt
COc1cccc(-c2cc3c(c(OC)c2)OCCN(S(=O)(=O)c2ccccc2OC(F)(F)F)C3)n1	nt	-16.4%	nt	-6.3%
COC(=O)c1[nH]c(C)c(/C(O)=C2\C(=O)C(=O)N(CCN3CCOCC3)[C@H]2c2cccnc2)c1C	3.7%	nt	nt	nt
O=[N+]([O-])/C=C/c1cn(Cc2ccccc2)c2ccccc12	?	nt	-29.8%	-18.5%
Cc1cccc2nc(COc3ccc4ccccc4c3Br)cn12	10µM*	-4.8%	?	-5.0%
C#CCOCCOCCOCCNc1nc(N2CCN(C(=O)CCCCCCCCCCNC(=O)[C@H](CCCCN)n3cc(CCO)nn3)CC2)nc(N2CCN(C(=O)CCCCCCCCCCNC(=O)[C@H](CCCCN)n3cc(CCCC(=O)O)nn3)CC2)n1	nt	i	nt	-26.7%
Cc1ccccc1OCC(=O)Nc1cccc(C(=O)O)c1	?	3.4%	0.891µM*	0.3%
CC(C)CCCCCCCCCCCCC(=O)NCC(=O)NC1C(O)C(O)C(Nc2ncnc3nc[nH]c23)OC1C(O)CO (stereo not drawn)	?	39.8µM*	?	11.2µM*
O=C1[C@@H]2[C@@H]3C[C@@H]([C@H]4ON=C(c5ccc(OCc6ccccc6)cc5)[C@@H]34)[C@@H]2C(=O)N1c1ccc2c(c1)OCO2	4.47µM*	i	-15.0%	-14.0%
O=C(C1CCCCC1)N1C[C@H](n2cc(-c3ccc(F)cc3)nn2)[C@H](O)C[C@@H]1c1ccc(Cl)cc1	3.53µM*	nt	nt	nt
O=C(Nc1ccc2c(c1)OCCO2)c1cc2ccccc2o1	3.98µM*	3.2%	7.94µM*	8.7%
CC[n+]1c(/C=C/C=C2/N(C)c3ccccc3C2(C)C)sc2ccccc21	0.92µM*	nt	1.3µM*	nt
Cc1ccc(-c2nc(SCC(=O)Nc3cc(S(=O)(=O)N4CCCCC4)ccc3Cl)n[nH]2)cc1	16.4µM*	-23.1%	?	-24.2%
CCOC(=O)c1c(CNCCN(CC)CC)n(C)c2cc(Br)c(OC)cc12	11.2µM*!	nt	?	-6.6%
Cc1ccc(S(=O)(=O)N(CC(=O)N/N=C/c2ccco2)c2cc(Cl)cc(Cl)c2)cc1	15.8µM*	?	?	-26.2%
COC(=O)CC=C[C@@H](C)[C@@H](COc1ccccc1Br)OC	11.5%[14.2 µM]	nt	nt	nt
COC(=O)C1=C(C(=O)OC)[C@@H]2N(C)c3ccc(OC)cc3[C@@]23C[C@@H](C(=O)OC)N(C(=O)N2CCNC2=O)C3=N1	-26.4%[14.2 µM]	nt	nt	nt
SMILES	MARV entry inh	VACV mCherry inh	Lassa entry inh	Vaccinia Venus
CCOc1ccc(CCNC(=O)c2ccc3c(c2)N(Cc2cccc(Cl)c2)C(=O)c2ccccc2S3(=O)=O)cc1OCC	nt	-10.4%	-17.9%[46.1 µM]	-5.6%
O=C(N/N=C/c1cc(Cl)ccc1O)c1ccc(Br)cc1	?	3.16µM*	10µM*	?
COC(=O)[C@@H]1CCCN1Cc1ccc2c(c1)CN(Cc1cccn1-c1ccc(Cl)cn1)CCO2	nt	5.2%	nt	1.0%
CN(C)C=Nc1ncc2c3ccccc3n(Cc3ccccc3)c2c1C#N	3.1%	nt	-1.7%	5.4%
COCC1CCCN(Cc2ccc3c(c2)CN(C(=O)c2cnn(C(C)C)c2)CCO3)C1 (stereo not drawn)	nt	-9.9%	nt	2.9%
COc1ccc(-n2c(O)c(/C(C)=N/Nc3ccccc3)c(=O)[nH]c2=O)cc1	?	-24.1%	?	6.6%
Cc1cc(O)cc2c1O[C@](C)(CCC(=O)O)CC2	nt	i	nt	-14.0%
C/C(=N\Nc1nc(N2CCCCC2)nc(N2CCOCC2)n1)c1ccccc1O	1.78µM*	i	7.08µM*	-21.9%
COc1ccccc1Nc1nc(NCc2ccco2)c2ccccc2n1	?	?	-20.1%	-16.5%
CCC1(C2CCN(Cc3cc4ccccc4o3)CC2)NC(=O)N(CC2COc3ccccc3O2)C1=O (stereo not drawn)	nt	?	nt	-35.4%
C=CCn1c(SCC(=O)c2ccc(CNC(C)=O)o2)nc2ccccc2c1=O	-19.8%	nt	6.2%	1.26µM*
Cc1ccc(SCCNC(=O)c2ccc(C)c(S(=O)(=O)Nc3ccccc3C)c2)cc1	23.1µM*	-19.0%	10.3µM*	-22.0%
CCN1C(=O)[C@@H]2[C@H]3[C@H](O)[C@H](O)CC(=NO[C@@H](C)c4cn([C@H](CO)Cc5ccccc5)nn4)[C@@H]3CC[C@H]2C1=O	-3.3%[14.2 µM]	nt	?	nt
NC1=NC[C@H](CC2CCCCC2)N1CCc1cc(C(F)(F)F)cc(C(F)(F)F)c1	nt	?	nt	10µM*
N#Cc1c(SCc2ccc(Cl)cc2)sc(C(=O)c2ccccc2)c1N	-29.9%	nt	?	-15.0%
COc1cccc([C@@H]2[C@@H](C)CC[C@@H]3C(=O)NC[C@H](O)CN32)c1	-11.0%[14.2 µM]	nt	nt	nt
C[C@@H]1C[C@H]2CC(=O)N3[C@H](CC(=O)N2[C@H]1c1ccccc1)C[C@@H](C)[C@@H]3c1ccccc1	15.2%[14.2 µM]	nt	nt	nt
CC1CC(Nc2ccccc2)c2ccccc2N1C(=O)c1ccco1 (stereo not drawn)	?	-12.5%[7.34 µM]	-17.6%	2.2%[7.34 µM]
CC1=CC(C)(C)N(C(=O)CCl)c2cc(C)ccc21	?	-8.1%	9.4%[46.1 µM]	-9.7%
Cc1cc(C)cc(-c2nc(-c3ccncc3)no2)c1	nt	-0.2%	nt	-20.7%
CCN(CC)C(=O)[C@H]1C[C@H](CC(=O)NC/C=C(\C)CCC=C(C)C)C(=O)N2CCc3c([nH]c4cc(-c5ccco5)ccc34)[C@]12C	nt	?	nt	12.6µM*
Cc1nnc(SC(C)C(=O)Nc2ncc(Cl)cc2Cl)n1Cc1ccccc1 (stereo not drawn)	15.2%	i	4.7%	-10.8%
O=C(COc1ccc(Br)cc1Br)NC(=O)NC1CCCC1	?	-16.4%	-9.2%	-2.9%
COc1ccc(N(C(=O)CNS(=O)(=O)c2ccccc2)C(C(=O)NCc2ccco2)C(C)C)cc1 (stereo not drawn)	-16.7%[46.1 µM]	-8.2%	-9.7%[46.1 µM]	-14.8%
C=CCN(CC=C)CC(O)Cn1c2ccccc2c2ccccc21 (stereo not drawn)	8.2µM*	?	?	?
SMILES	MARV entry inh	VACV mCherry inh	Lassa entry inh	Vaccinia Venus
Cc1cc(OCC(=O)Nc2cccc(S(=O)(=O)N3CCCC3)c2)ccc1Cl	5.01µM*	-28.7%	?	-26.1%
COc1ccccc1NC(=O)COC(=O)Cc1c[nH]c2ccccc12	-2.4%	i	11.2µM*	2.7%
COC(=O)N[C@@H](c1cccc(C)c1)[C@]1(C(C)=O)CCCC1=O	3.1%[14.2 µM]	nt	nt	nt
CCOc1ccc(S(=O)(=O)Nc2ccc(C(=O)N/N=C(\C)c3ccc(-n4ccnc4)cc3)cc2)cc1	11.2µM*	-19.1%	?	-16.3%
COc1cccc2cc(C(=O)NCc3ccco3)c(=Nc3ccc(C(=O)O)cc3)oc12	7.7%	7.94µM*	4.2%	10µM*
Cc1ccc(C(=O)Nc2nc3ccccc3[nH]2)cc1	1.41µM*	i	?	?
Cc1c([C@@H]2Nc3ccccc3NC3=C2C(=O)CC(C)(C)C3)cnn1C	1.5%	nt	nt	nt
Cc1nc(NC(=O)c2cccs2)ccc1Br	?	-3.2%	6.31µM*	-8.1%
Cc1ccccc1NC(=O)c1onc2c1CCCC2	-17.3%	-14.0%[1.46 µM]	?	-23.6%
CC(C)=CCC/C(C)=C/CNC(=O)C[C@H]1C[C@H](C(=O)N(C(C)C)C(C)C)[C@@]2(C)c3[nH]c4cc(-c5ccco5)ccc4c3CCN2C1=O	nt	10µM*	nt	?

High-throughput results as filed in PubChem.
